From PubChem BioAssay (NCI)
Compounds without any hit were thinned out: in the full panel of roughly 79,000, 15% have a hit. Activity calls are given as the source filed them. Cut-off read from the data, not from the text of the source: active = growth inhibition above about 70%; inactive = the rest.

Assay: NCI Yeast Anticancer Drug Screen. Data for the mec2-1 strain (AID 157)
Conditions: S. cerevisiae mec2-1 strain, active compounds read high
Procedure: Growth inhibition of yeast strains with defined genetic alterations is measured as a screen for potential anti-cancer activity. Selected strains with alterations in DNA damage repair or cell cycle control were exposed to compounds and growth inhibition was measured relative to vehicle treated controls. The strain used in this assay is mec2-1

[1] = at 5.0 µM (retest, dose inferred, filed as 0.5)
[2] = at 50.0 µM (retest, dose inferred, filed as 5.0)

Compound | growth inhibition (at 1.2 µM) | growth inhibition (at 3.7 µM) | growth inhibition [1] | growth inhibition (at 11.0 µM) | growth inhibition (at 33.0 µM) | growth inhibition [2] | growth inhibition (at 50.0 µM) | growth inhibition (at 100.0 µM)
CSC(=S)N/N=C/c1ccccc1 | 5% (inactive) | 13% (inactive) | 48% (inactive) | 10% (inactive) | 20% (inactive) | 76% (active) | 75.8% (active) | 23% (inactive)
Cc1c2cc[n+](CCO)cc2c(C)c2c1[nH]c1ccc(O)cc12 | 22% (inactive) | 28% (inactive) | 15% (inactive) | 30% (inactive) | 48% (inactive) | 36% (inactive) | 36.7% (inactive) | 52% (inactive)
O=c1c2ccccc2nc(-c2cccc([N+](=O)[O-])c2)n1O | 14% (inactive) | 19% (inactive) | 7% (inactive) | 37% (inactive) | 58% (inactive) | 95% (active) | 97.7% (active) | 68% (inactive)
O=C1NC(c2cccc(OCc3ccccc3)c2)Nc2ccccc21 (stereo not given) | 13% (inactive) | 11% (inactive) | 42% (inactive) | 6% (inactive) | 5% (inactive) | 74% (active) | 77.8% (active) | 0% (inactive)
CC(=O)O/N=C1C=C/C(=C(/C#N)c2ccccc2)C=C/1C | -1% (inactive) | 4% (inactive) | 16% (inactive) | 19% (inactive) | 99% (active) | 98% (active) | 99.5% (active) | 96% (active)
